Bioassay records from PubChem BioAssay.
PglD inh: inhibitors of Campylobacter jejuni PglD acetyltransferase; purified PglD enzyme, DTNB colorimetric CoA detection; 0.098% of 360,000 active; inhibition, % at 12.5 µM; in the data active = inhibition above about 16%, passing the limit was not always enough
NSD2 inh: inhibitors of human histone methyltransferase NSD2; O96028; NSD2 peptide methylation, AlphaScreen, 120 min; inhibition, % at 12.5 µM; 0.54% of 310,000 active; AID 743445; in the data active = inhibition above about 50%
CFTR F508del cor: correctors of CFTR F508del function in bronchial epithelial cells; CFBE cells, YFP halide quenching; stimulated with forskolin plus potentiator P3; % fluorescence drop versus neutral controls; activity (quench increase), % at 7.58 µM; 0.36% of 350,000 active; AID 720511;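 active = mean added fluorescence quench of at least 8% versus neutral control, with both replicates also reaching 8%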;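 also: cells transiently co-express mutant CFTR-F508del with the halide-sensitive YFP; corrector assay measuring rescue of mutant channel to the surface after 24 h compound exposure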
Casp6 inh: inhibitors of human caspase-6. 0.53% of 350,000 active. inhibition, % at 12.5 µM. purified caspase-6, Z-VEID-R110 cleavage fluorescence;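 active = mean inhibition across replicates at least about 35%, with every replicate also reaching that limit, limit read from the data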
Target sequence (P55212 24-179 limits assumed): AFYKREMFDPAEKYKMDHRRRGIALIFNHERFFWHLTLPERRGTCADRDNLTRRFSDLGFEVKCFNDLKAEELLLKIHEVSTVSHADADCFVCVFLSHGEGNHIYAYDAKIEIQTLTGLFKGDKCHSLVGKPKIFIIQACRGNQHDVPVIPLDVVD
Target sequence (P55212 194-293 limits assumed): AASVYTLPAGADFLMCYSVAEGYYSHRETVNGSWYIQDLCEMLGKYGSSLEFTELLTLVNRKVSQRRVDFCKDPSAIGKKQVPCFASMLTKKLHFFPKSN
ALR H2O2 inh: inhibitors of human sulfhydryl oxidase ALR | AID 485317 | 3.8% of 290,000 active | purified ALR, DTT oxidation, H2O2 HRP-luminol luminescence | inhibition, % (no concentration beside the values);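 active = mean replicate inhibition above about 79%, with every replicate also reaching it, limit read from the data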
HIV Env fusion: blocks HIV Env-driven cell-cell fusion. HeLa-JRFL Env/CEM21 cell fusion, luciferase. 1.1% of 360,000 active. AID 651610. inhibition, % at 12.3 µM;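 active = mean replicate inhibition score of at least 50 and every replicate individually at or above 50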
Numbers stand for hits; . = inactive; / = not tested or not shown. This is a sample that favours compounds with a hit; in the whole collection about 4.1% have one here.

SMILES	PglD inh	NSD2 inh	CFTR F508del cor	Casp6 inh	ALR H2O2 inh	HIV Env fusion
COCCCNC(=O)c1cccn2c(=O)c3cc4ccccc4cc3nc12	.	85	/	.	.	.
O=C(c1ccc(S(=O)(=O)N2CCOCC2)cc1)N1CCN=C1SCc1cccnc1	.	/	/	/	99	.
COc1ccc2c3c([nH]c2c1)[C@@H](CO)N(S(C)(=O)=O)CC31CCN(C(=O)CN(C)C)CC1	/	/	.	/	/	/
O=C(CCN1CCOCC1)NNC(=S)NC(=O)c1ccc(Br)cc1	/	.	.	.	99	.
O=c1[nH]c(=O)n(C(c2ccccc2)c2ccccc2)cc1Br	/	.	.	.	.	.
C[n+]1ccc(/C=C/c2ccc(Br)cc2)cc1	.	.	/	/	.	/
COc1ccccc1OCC(=O)Sc1ccc(C)cc1	.	.	/	/	98.0	.
CCOc1cc(/C=C2/C(=O)NN(c3cccc(Cl)c3)C2=O)ccc1O	.	.	.	.	98.2	.
Cc1cc(Cl)ccc1-n1c(-c2cccnc2)n[nH]c1=S	/	.	.	.	.	.
CCCN(C)C[C@H]1OCCCC[C@H](C)Oc2ccc(NC(=O)c3ccncc3)cc2C(=O)N([C@H](C)CO)C[C@H]1C	/	/	.	/	/	.
Cn1c(=O)n(C)c2cc([N+](=O)[O-])c(N3CCN(C(=O)c4ccccc4Cl)CC3)cc21	.	.	/	/	.	90
CCOc1cc(OCC)c(C(C)=O)cc1OCC	.	/	8.4	.	.	/
NC1=NC[C@H](Cc2ccc(O)cc2)N1CCCCC1CCCCC1	.	/	.	.	76	.
Cc1ccc(Nc2nc(Cl)nc(N(C)C#N)n2)cc1	.	.	/	.	97	/
Nc1nc(-c2ccc3c(c2)OCCO3)cs1	.	.	/	/	98.6	/
CNC[C@H]1OCCCC[C@H](C)Oc2ccc(NC(=O)Nc3ccc4c(c3)OCO4)cc2C(=O)N([C@@H](C)CO)C[C@@H]1C	.	/	.	.	/	.
Cn1c(=O)n(C)c2cc([N+](=O)[O-])c(N3CCN(C(=O)c4ccccc4Br)CC3)cc21	/	.	.	.	.	.
O=S(=O)(c1ccccc1)N1N=C(c2ccc(O)cc2)CC1c1ccco1 (stereo not given)	.	.	.	.	100	.
CC1=C/C(=C\C=C(C#N)C#N)N(C)c2ccccc21	.	.	10	.	.	.
COc1ccc(CNc2ccc(C(=O)O)cc2)cc1	.	.	/	/	.	.
COc1ccccc1N1C(=O)CC(N2CCN(c3ccc(F)cc3)CC2)C1=O (stereo not given)	.	.	.	.	97	.
CCOC(=O)c1c(C)[nH]c(C2=NNC(=NC3CC3)SC2)c1C	/	.	/	/	98	/
O=C(c1ccccc1F)N1CC[C@@H]2[C@@H](CO)Nc3ccc(C#Cc4ccccc4)cc3[C@@H]21	.	/	.	.	/	/
CSc1nc(O)c(Nc2ccccc2)c(=O)[nH]1	.	.	.	.	/	.
COc1ccc(-c2cc(N)n(S(=O)(=O)c3ccc(C)cc3)n2)c(OC)c1	/	/	.	.	99	.
SMILES	PglD inh	NSD2 inh	CFTR F508del cor	Casp6 inh	ALR H2O2 inh	HIV Env fusion
Nc1nnc(SCC(=O)N2CCCCC2)s1	.	.	.	.	/	.
COc1ccc([C@@H]2[C@@H]3C(=O)N(C(C)(C)C)C(=O)[C@@H]3[C@]3(Cc4ccc(Cl)cc4)C(=O)N(c4cccc(Br)c4)C(=O)N23)cc1	.	/	.	.	.	78
Cc1ccc(NC(=O)CSc2ncn(-c3ccccc3)n2)cc1C	.	.	/	.	.	.
C(=NNc1ccc2ccccc2n1)c1ccccn1	.	.	8.2	.	/	.
Cc1nc(SCC(=O)Nc2nc3ccccc3s2)n[nH]1	.	.	.	.	.	.
COc1ccc(NC2c3ccccc3C(=O)N2c2cccnc2)cc1Cl (stereo not given)	.	/	.	.	82.6	.
O=C(NCCN1CCN(c2ccccc2)CC1)c1ccccc1F	.	.	.	/	99	.
CCOC(=O)c1c(NC(=O)COc2cccc3c2CCN(C)C3=O)sc2c1CCC2	/	.	/	.	87.3	.
Cc1ccc(C(c2nc3ccccc3[nH]2)n2c(-c3ccccc3)nc3ccccc32)cc1 (stereo not given)	.	/	.	.	/	58
COc1ccc(-c2nc(CSCC(=O)NCCCN3CCCC3=O)c(C)o2)cc1	/	.	.	.	96	.
